# Measurements from the supplement of paper PMC10849652.
# About 8,800 targets were measured; listed, in parts, are those with a hit and a random draw of the rest. About 0.5% of all pairs of compound and target were hits. A number with no mark means an inactive call.
# Legend:
# Experiment in all cases: log2 fold change, soluble protein after heating vs DMSO (PISA); higher = thermal stabilisation; K562 lysate, 10 uM; active = over 0.2 and 3.5 SD of the protein, either way, in both replicates (recomputed)
# lapatinib = compound: CS(=O)(=O)CCNCc1ccc(-c2ccc3ncnc(Nc4ccc(OCc5cccc(F)c5)c(Cl)c4)c3c2)o1 [lapatinib]
# Method in brief: (§1)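 Values give the log-two fold change in thermal stability against solvent controls, from duplicates. Crude K562 extract at 1 mg/mL protein, made by dounce homogenisation in PBS pH 7.4 with 1 mM MgCl2, was treated with 10 μM compound for 30 min. After 3 min heating across 48°C-58°C, aliquots were pooled, adjusted to 0.5% NP-40 at 4°C and centrifuged at 21,000xg for 90 min. The supernatant was measured by TMTpro 16plex LC-MS/MS with channel sums equalised.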
# pictilisib = compound: CS(=O)(=O)N1CCN(Cc2cc3nc(-c4cccc5[nH]ncc45)nc(N4CCOCC4)c3s2)CC1 [pictilisib]
# Method in brief: as §1
# crizotinib = compound: C[C@@H](Oc1cc(-c2cnn(C3CCNCC3)c2)cnc1N)c1c(Cl)ccc(F)c1Cl [crizotinib]
# Method in brief: as §1
# [1] = compound: C[C@H](C1=CC=C(C=C1)C(=O)NC2=C3C=CNC3=NC=C2)N
# Method in brief: as §1
# duvelisib = compound: C[C@H](Nc1ncnc2nc[nH]c12)c1cc2cccc(Cl)c2c(=O)n1-c1ccccc1 [duvelisib]
# Method in brief: as §1
# gandotinib = compound: Cc1cc(Nc2cc(CN3CCOCC3)c3nc(C)c(Cc4ccc(Cl)cc4F)n3n2)n[nH]1 [gandotinib]
# Method in brief: as §1
# tozasertib = compound: Cc1cc(Nc2cc(N3CCN(C)CC3)nc(Sc3ccc(NC(=O)C4CC4)cc3)n2)n[nH]1 [tozasertib]
# Method in brief: as §1
# doramapimod = compound: Cc1ccc(-n2nc(C(C)(C)C)cc2NC(=O)Nc2ccc(OCCN3CCOCC3)c3ccccc23)cc1 [doramapimod]
# Method in brief: as §1
# bafetinib = compound: Cc1ccc(NC(=O)c2ccc(CN3CC[C@H](N(C)C)C3)c(C(F)(F)F)c2)cc1Nc1nccc(-c2cncnc2)n1 [bafetinib]
# Method in brief: as §1
# [2] = compound: Cc1cccc(CC(=O)N2CCc3c2ccc(-c2cn(C)c4ncnc(N)c24)c3F)n1
# Method in brief: as §1
# nilotinib = compound: Cc1cn(-c2cc(NC(=O)c3ccc(C)c(Nc4nccc(-c5cccnc5)n4)c3)cc(C(F)(F)F)c2)cn1 [nilotinib]
# Method in brief: as §1
# [3] = compound: Cc1nc(Nc2n[nH]c3c2CN(C(=O)N[C@H](CN(C)C)c2ccccc2)C3(C)C)c2sccc2n1
# Method in brief: as §1
# dasatinib = compound: Cc1nc(Nc2ncc(C(=O)Nc3c(C)cccc3Cl)s2)cc(N2CCN(CCO)CC2)n1 [dasatinib]
# Method in brief: as §1
# [4] = compound: Cc1ncc(-c2ccnc(Nc3ccc(S(C)(=O)=O)cc3)n2)n1C(C)C
# Method in brief: as §1
# [5] = compound: Cn1cc(-c2ccc3c(c2)CCN3C(=O)Cc2cccc(C(F)(F)F)c2)c2c(N)ncnc21
# Method in brief: as §1
# quisinostat = compound: Cn1cc(CNCC2CCN(c3ncc(C(=O)NO)cn3)CC2)c2ccccc21 [quisinostat]
# Method in brief: as §1
# tipifarnib = compound: Cn1cncc1[C@@](N)(c1ccc(Cl)cc1)c1ccc2c(c1)c(-c1cccc(Cl)c1)cc(=O)n2C [tipifarnib]
# Method in brief: as §1
# [6] = compound: NC(=O)Nc1cc(-c2cccc(F)c2)sc1C(=O)N[C@H]1CCCNC1
# Method in brief: as §1
# [7] = compound: NC(=O)c1cnc(N[C@@H]2CCCC[C@@H]2N)nc1Nc1cccc(-n2nccn2)c1
# Method in brief: as §1
# [8] = compound: NC1(c2ccc(-c3nc4ccn5c(=O)[nH]nc5c4cc3-c3ccccc3)cc2)CCC1
# Method in brief: as §1
# Chain of UniProt Q8N302 (Q8N302 whole entry, looked up): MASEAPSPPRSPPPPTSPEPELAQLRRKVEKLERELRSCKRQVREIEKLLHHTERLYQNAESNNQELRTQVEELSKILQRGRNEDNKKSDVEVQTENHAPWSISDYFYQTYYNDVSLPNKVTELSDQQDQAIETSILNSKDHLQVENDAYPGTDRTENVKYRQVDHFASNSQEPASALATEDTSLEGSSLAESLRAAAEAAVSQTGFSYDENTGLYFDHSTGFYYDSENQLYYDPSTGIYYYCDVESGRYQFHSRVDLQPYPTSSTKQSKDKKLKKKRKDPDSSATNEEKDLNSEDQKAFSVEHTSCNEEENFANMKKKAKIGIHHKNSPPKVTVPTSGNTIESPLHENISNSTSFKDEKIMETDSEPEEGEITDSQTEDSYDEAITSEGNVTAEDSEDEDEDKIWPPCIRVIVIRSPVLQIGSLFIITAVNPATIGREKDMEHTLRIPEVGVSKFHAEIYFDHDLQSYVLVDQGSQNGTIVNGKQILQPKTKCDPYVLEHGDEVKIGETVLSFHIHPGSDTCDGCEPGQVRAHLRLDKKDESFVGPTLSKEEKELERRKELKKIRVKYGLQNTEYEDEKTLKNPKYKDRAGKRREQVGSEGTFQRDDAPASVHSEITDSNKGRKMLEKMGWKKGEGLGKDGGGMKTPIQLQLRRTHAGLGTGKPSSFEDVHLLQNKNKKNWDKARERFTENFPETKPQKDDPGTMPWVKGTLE
# Chain of UniProt Q04771 (Q04771 whole entry, looked up): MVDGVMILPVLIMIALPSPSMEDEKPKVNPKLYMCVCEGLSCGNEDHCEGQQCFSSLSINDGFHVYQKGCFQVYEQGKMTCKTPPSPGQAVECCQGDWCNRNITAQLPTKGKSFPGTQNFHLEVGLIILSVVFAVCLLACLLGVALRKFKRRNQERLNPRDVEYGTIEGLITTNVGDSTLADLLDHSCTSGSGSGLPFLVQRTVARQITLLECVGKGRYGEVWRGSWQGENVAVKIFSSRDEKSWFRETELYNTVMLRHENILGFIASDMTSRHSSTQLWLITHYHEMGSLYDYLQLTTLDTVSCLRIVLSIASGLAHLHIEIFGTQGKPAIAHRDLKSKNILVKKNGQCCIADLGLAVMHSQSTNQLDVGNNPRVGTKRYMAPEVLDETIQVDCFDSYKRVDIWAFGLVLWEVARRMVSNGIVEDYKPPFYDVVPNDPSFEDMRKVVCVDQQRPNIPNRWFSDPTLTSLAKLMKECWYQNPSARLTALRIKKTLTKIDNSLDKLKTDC
# Chain of UniProt Q13686 (Q13686 whole entry, looked up): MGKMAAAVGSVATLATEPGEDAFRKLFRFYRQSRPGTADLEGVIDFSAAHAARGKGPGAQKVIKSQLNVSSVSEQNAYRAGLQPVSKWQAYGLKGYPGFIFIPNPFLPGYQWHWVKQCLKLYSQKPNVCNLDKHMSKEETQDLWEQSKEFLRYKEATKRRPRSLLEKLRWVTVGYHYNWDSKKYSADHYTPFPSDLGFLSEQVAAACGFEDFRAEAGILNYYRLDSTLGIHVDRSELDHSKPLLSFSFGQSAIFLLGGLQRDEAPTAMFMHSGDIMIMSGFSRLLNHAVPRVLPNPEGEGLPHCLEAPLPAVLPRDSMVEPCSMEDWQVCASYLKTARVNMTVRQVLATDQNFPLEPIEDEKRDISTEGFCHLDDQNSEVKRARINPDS
# Chain of UniProt Q96BM9 (Q96BM9 whole entry, looked up): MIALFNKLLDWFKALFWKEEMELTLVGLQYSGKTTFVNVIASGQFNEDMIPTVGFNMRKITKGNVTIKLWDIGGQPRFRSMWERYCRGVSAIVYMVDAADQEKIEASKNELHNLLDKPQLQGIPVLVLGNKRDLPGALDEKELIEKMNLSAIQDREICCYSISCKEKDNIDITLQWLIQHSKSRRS
# Chain of UniProt P53396 (P53396 whole entry, looked up): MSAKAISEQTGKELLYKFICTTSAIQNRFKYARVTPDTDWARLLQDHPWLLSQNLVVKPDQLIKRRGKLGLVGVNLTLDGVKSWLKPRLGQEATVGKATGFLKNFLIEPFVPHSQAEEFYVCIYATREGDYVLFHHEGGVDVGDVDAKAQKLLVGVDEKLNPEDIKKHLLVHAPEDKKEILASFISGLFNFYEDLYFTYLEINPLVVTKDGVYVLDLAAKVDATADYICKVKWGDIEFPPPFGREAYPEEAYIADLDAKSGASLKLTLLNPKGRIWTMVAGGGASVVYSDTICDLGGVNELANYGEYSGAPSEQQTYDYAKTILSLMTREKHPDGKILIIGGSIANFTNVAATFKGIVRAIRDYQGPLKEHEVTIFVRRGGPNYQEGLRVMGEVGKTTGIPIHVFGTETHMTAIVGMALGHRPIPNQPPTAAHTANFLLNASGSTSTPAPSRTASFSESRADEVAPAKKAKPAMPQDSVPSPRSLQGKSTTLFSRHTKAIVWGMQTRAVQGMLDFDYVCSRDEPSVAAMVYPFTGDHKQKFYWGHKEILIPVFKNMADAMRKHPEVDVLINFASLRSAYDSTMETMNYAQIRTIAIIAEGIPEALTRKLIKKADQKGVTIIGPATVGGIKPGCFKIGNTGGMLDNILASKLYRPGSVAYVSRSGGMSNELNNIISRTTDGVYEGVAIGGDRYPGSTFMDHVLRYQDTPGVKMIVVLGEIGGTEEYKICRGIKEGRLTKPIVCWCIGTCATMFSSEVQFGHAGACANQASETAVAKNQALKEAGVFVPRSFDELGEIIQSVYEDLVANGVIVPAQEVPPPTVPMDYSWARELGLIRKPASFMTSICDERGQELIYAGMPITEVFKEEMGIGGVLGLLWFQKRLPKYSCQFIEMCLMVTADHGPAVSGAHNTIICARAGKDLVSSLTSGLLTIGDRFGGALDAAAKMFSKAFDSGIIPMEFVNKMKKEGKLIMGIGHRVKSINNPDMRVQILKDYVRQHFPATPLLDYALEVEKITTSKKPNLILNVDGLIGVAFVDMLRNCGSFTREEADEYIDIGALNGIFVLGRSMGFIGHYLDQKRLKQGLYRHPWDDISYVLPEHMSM
# Chain of UniProt Q8N8A2 (Q8N8A2 whole entry, looked up): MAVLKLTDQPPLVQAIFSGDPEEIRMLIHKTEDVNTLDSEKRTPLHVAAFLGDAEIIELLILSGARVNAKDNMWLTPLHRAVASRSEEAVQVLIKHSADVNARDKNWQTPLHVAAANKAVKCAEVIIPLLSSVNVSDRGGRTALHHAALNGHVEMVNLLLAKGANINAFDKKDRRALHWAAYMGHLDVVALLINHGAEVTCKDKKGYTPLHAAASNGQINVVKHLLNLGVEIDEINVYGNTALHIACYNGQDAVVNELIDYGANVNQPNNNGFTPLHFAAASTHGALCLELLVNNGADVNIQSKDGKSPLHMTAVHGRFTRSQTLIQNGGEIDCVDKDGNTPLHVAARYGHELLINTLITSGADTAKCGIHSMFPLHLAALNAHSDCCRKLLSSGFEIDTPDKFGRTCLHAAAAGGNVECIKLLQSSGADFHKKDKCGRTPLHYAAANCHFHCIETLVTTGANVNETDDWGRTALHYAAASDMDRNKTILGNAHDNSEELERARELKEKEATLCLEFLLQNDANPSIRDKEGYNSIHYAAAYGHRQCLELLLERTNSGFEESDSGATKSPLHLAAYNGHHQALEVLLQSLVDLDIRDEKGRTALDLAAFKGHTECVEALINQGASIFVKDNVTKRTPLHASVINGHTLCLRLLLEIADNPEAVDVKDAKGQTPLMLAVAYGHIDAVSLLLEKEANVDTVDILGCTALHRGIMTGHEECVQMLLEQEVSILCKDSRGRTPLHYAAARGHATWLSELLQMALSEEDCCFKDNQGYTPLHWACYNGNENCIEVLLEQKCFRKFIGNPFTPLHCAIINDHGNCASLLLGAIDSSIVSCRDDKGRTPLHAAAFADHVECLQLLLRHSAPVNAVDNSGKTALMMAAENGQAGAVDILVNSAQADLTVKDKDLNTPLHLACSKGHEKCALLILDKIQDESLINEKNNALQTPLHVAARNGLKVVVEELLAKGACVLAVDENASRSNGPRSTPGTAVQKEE
# Chain of UniProt P30838 (P30838 whole entry, looked up): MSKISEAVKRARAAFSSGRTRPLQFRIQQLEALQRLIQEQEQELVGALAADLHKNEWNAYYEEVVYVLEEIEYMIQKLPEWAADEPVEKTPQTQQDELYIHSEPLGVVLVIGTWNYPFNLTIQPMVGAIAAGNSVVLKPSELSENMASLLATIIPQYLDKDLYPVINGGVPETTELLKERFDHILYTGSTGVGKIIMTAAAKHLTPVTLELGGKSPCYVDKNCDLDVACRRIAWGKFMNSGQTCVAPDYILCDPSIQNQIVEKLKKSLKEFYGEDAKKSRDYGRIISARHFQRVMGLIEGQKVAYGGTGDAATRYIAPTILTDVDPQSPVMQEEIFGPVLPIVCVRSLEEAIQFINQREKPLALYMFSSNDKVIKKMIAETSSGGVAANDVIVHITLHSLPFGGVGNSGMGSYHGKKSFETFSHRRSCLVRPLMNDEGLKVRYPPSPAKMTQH
# Chain of UniProt Q3SXY8 (Q3SXY8 whole entry, looked up): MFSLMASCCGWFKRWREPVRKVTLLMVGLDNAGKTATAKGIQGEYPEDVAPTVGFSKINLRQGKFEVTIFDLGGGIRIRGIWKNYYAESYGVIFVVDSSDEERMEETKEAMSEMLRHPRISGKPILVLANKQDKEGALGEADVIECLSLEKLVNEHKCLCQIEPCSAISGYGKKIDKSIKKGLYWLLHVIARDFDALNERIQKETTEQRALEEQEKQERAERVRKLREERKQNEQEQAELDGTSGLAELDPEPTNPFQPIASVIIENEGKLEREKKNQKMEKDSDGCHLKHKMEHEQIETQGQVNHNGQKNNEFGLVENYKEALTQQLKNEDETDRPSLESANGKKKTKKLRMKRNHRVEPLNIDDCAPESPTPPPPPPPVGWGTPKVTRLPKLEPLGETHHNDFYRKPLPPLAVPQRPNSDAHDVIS
Target,log2 fold change (lapatinib),log2 fold change (pictilisib),log2 fold change (crizotinib),log2 fold change [1],log2 fold change (duvelisib),log2 fold change (gandotinib),log2 fold change (tozasertib),log2 fold change (doramapimod),log2 fold change (bafetinib),log2 fold change [2],log2 fold change (nilotinib),log2 fold change [3],log2 fold change (dasatinib),log2 fold change [4],log2 fold change [5],log2 fold change (quisinostat),log2 fold change (tipifarnib),log2 fold change [6],log2 fold change [7],log2 fold change [8]
ARL8A (UniProt Q96BM9),-0.11,0.038,0.091,0.426 (active),-0.078,0,-0.063,-0.005,-0.016,-0.088,0.003,0.049,0.037,0.091,-0.049,0.17,-0.203,0.153,0.247,-0.054
ARHGEF2 (UniProt V9GYF0),-0.134,–,–,–,0.11,–,0.041,–,–,–,0.029,-0.119,0.02,-0.113,-0.139,–,-0.23,–,0.117,–
"ADK, A0A5F9ZH76",-0.013,-0.074,–,–,–,–,–,–,0.147,–,-0.267,0.089,–,0.065,–,–,0.487,–,-0.083,–
ACVR1 (UniProt Q04771),–,0.006,–,0.103,-0.015,0.643,–,–,0.007,-0.294,-0.11,0.013,0.258,0.476,-0.046,–,-0.309,–,–,–
ARMCX5 (UniProt Q6P1M9),-0.033,0.04,–,-0.001,-0.114,0.001,0.032,–,-0.104,0.078,0.035,0.009,-0.039,0.037,-0.07,–,-0.023,–,0.02,-0.027
ARL13B (UniProt Q3SXY8),0.016,-0.074,-0.075,0.4 (active),0.014,-0.23,–,-0.068,0.025,-0.217,–,–,0,–,-0.012,-0.313,–,0.095,0.131,0.013
AGGF1 (UniProt Q8N302),-0.046,-0.133,-0.028,-0.193,–,0.139,0.04,-0.011,0.047,0.268,0.02,0.055,–,0.087,–,-0.041,-0.06,-0.007,0.075,0.024
ABCC5 (UniProt O15440),0.013,0.13,0.014,-0.038,-0.045,0.043,-0.016,0.081,-0.117,0.045,–,–,0.105,–,-0.047,-0.003,–,0.035,-0.035,-0.015
ALDH3A1 (UniProt P30838),-0.002,–,-0.134,-0.721,-0.061,0.569,–,0.015,–,0.586,–,–,1.35 (active),–,-0.024,-0.381,–,-0.065,0.055,-0.018
ACLY isoform 2 (UniProt P53396),0.012,-0.03,0.078,-0.423 (active),–,0.323,0.055,-0.119,0.004,0.277,0.08,0.038,–,0.191,–,0.162,0.02,-0.027,-0.062,–
ANKRD30B (UniProt Q9BXX2),-0.049,-0.068,–,-0.558 (active),0.087,0.337,-0.005,–,-0.163,0.397,0.061,-0.076,-0.061,0.072,-0.015,–,-0.065,–,0.059,-0.051
ALKBH1 (UniProt Q13686),–,–,–,-0.016,0.014,0,0.09,–,–,0.048,-0.087,-0.026,-0.249,-0.052,0.007,–,0.137,–,–,0.116
AMDHD2 (UniProt Q9Y303),–,–,-0.056,0.052,–,-0.015,–,0.057,–,0.065,–,–,–,–,–,-0.001,–,0.048,–,–
ANKRD44 isoform 2 (UniProt Q8N8A2),-0.004,0.046,–,-1.57 (active),–,0.465,0.12,–,-0.405,0.766 (active),-0.19,-0.03,–,-0.216,–,–,0,–,-0.019,0.025
